Experimental data from PubChem BioAssay AID1159580 (chemical genetic matrix, 2015).
Where “and” joins values, the source holds several entries; their conditions need not be identical. Identical values can stand only once. Among all 5,500 compounds or so, about 2,000 (36%) were called active. Roughly 18% stayed inconclusive and do not appear here. No stated cut-off is given here; in the data, active means normalized growth mostly below about 0.91 (no sharp cut-off); inconclusive means no clear call, values can overlap the other calls; inactive means mostly above about 0.92. The list shows a part of the results.

Test: chemical genetic growth profiling, strain panel (AID 1159580);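 further: tested at 20 µM; growth read once vehicle control cultures reached saturation at 30 °C; 1 = growth at the plate median or of vehicle wells; lower values mean less growth of the strain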
Details: growth OD

Measured: normalized growth

COc1cc(OC)c2c(c1)OC(c1ccccc1)CC2=O (stereo unspecified)
inactive: S. cerevisiae deletion strains, locus YBR021W, strain FUR4, hits give low values 0.99 | S. cerevisiae deletion strains, locus YBR229C, strain ROT2, hits give low values 0.986 | S. cerevisiae deletion strains, locus YCL029C, strain bik1, hits give low values 1.03 | S. cerevisiae deletion strains, locus YDL035C, strain GPR1, hits give low values 0.988 | S. cerevisiae deletion strains, locus YDL074C, strain BRE1, hits give low values 0.994 | S. cerevisiae deletion strains, locus YDL101C, strain DUN1, hits give low values 0.989 | S. cerevisiae deletion strains, locus YDL185W, strain tfp1, hits give low values 1.01 | S. cerevisiae deletion strains, locus YDL192W, strain arf1, hits give low values 0.979 | S. cerevisiae deletion strains, locus YDR101C, strain arx1, hits give low values 1.02 | S. cerevisiae deletion strains, locus YDR150W, strain NUM1, hits give low values 0.983 | S. cerevisiae deletion strains, locus YDR162C, strain NBP2, hits give low values 0.987 | S. cerevisiae deletion strains, locus YDR318W, strain mcm21, hits give low values 0.988 | S. cerevisiae deletion strains, locus YDR388W, hits give low values 0.999 | S. cerevisiae deletion strains, locus YDR502C, strain sam2, hits give low values 1 | S. cerevisiae deletion strains, locus YEL061C, strain CIN8, hits give low values 0.984 | S. cerevisiae deletion strains, locus YER110C, hits give low values 1.01 | S. cerevisiae deletion strains, locus YER155C, strain BEM2, hits give low values 0.996 | S. cerevisiae deletion strains, locus YER167W, strain BCK2, hits give low values 0.994 | S. cerevisiae deletion strains, locus YGL078C, strain dbp3, hits give low values 1.01 | S. cerevisiae deletion strains, locus YGL086W, strain mad1, hits give low values 1 | S. cerevisiae deletion strains, locus YGL248W, strain PDE1, hits give low values 0.987 | S. cerevisiae deletion strains, locus YGR135W, strain pre9, hits give low values 0.977 | S. cerevisiae deletion strains, locus YGR252W, strain gcn5, hits give low values 1.01 | S. cerevisiae deletion strains, locus YHR030C, strain SLT2, hits give low values 0.987 and 0.965 | S. cerevisiae deletion strains, locus YHR079C, strain IRE1 (second series), hits give low values 1.01 | S. cerevisiae deletion strains, locus YHR079C, strain IRE1, hits give low values 0.963 | S. cerevisiae deletion strains, locus YHR094C, strain hxt1, hits give low values 1.01 | S. cerevisiae deletion strains, locus YHR129C, strain ARP1, hits give low values 0.986 | S. cerevisiae deletion strains, locus YHR200W, strain rpn10, hits give low values 0.997 | S. cerevisiae deletion strains, locus YIL066C, strain RNR3, hits give low values 0.983 | S. cerevisiae deletion strains, locus YIL073C, strain SPO22, hits give low values 1.03 | S. cerevisiae deletion strains, locus YIL125W, strain kgd1, hits give low values 1.01 | S. cerevisiae deletion strains, locus YIR030C, strain dcg1, hits give low values 1 | S. cerevisiae deletion strains, locus YJL095W, strain BCK1, hits give low values 0.932 and 0.982 | S. cerevisiae deletion strains, locus YJL134W, strain LCB3, hits give low values 0.985 | S. cerevisiae deletion strains, locus YJL168C, strain set2, hits give low values 1 | S. cerevisiae deletion strains, locus YJL187C, strain SWE1 (second series), hits give low values 0.994 | S. cerevisiae deletion strains, locus YJR043C, strain POL32, hits give low values 1 | S. cerevisiae deletion strains, locus YJR066W, strain TOR1, hits give low values 0.93 | S. cerevisiae deletion strains, locus YJR075W, strain HOC1, hits give low values 0.992 | S. cerevisiae deletion strains, locus YKL009W, strain mrt4, hits give low values 0.996 | S. cerevisiae deletion strains, locus YKL068W, hits give low values 0.994 | S. cerevisiae deletion strains, locus YKL085W, strain MDH1 (second series), hits give low values 0.991 | S. cerevisiae deletion strains, locus YKL085W, strain MDH1, hits give low values 0.991 | S. cerevisiae deletion strains, locus YKL190W, strain CNB1, hits give low values 0.984 | S. cerevisiae deletion strains, locus YKR001C, strain vps1, hits give low values 0.951 | S. cerevisiae deletion strains, locus YLR039C, strain RIC1, hits give low values 0.842 | S. cerevisiae deletion strains, locus YLR058C, strain SHM2, hits give low values 0.987 | S. cerevisiae deletion strains, locus YLR102C, strain apc9, hits give low values 1 | S. cerevisiae deletion strains, locus YLR113W, strain HOG1, hits give low values 1 | S. cerevisiae deletion strains, locus YLR262C, strain YPT6, hits give low values 0.836 | S. cerevisiae deletion strains, locus YLR268W, strain sec22, hits give low values 1.01 | S. cerevisiae deletion strains, locus YLR330W, strain CHS5, hits give low values 0.98 | S. cerevisiae deletion strains, locus YLR342W, strain FKS1 (second series), hits give low values 0.959 | S. cerevisiae deletion strains, locus YLR371W, strain rom2, hits give low values 1.02 | S. cerevisiae deletion strains, locus YLR418C, strain cdc73, hits give low values 1.03 | S. cerevisiae deletion strains, locus YML016C, strain PPZ1, hits give low values 0.983 | S. cerevisiae deletion strains, locus YML032C, strain rad52, hits give low values 1.02 | S. cerevisiae deletion strains, locus YML124C, strain tub3, hits give low values 1 | S. cerevisiae deletion strains, locus YMR078C, strain ctf18, hits give low values 1 | S. cerevisiae deletion strains, locus YMR223W, strain ubp8, hits give low values 0.983 | S. cerevisiae deletion strains, locus YMR307W, strain GAS1, hits give low values 0.902 | S. cerevisiae deletion strains, locus YNL067W, strain RPL9B, hits give low values 0.993 | S. cerevisiae deletion strains, locus YNL128W, strain TEP1, hits give low values 1.01 | S. cerevisiae deletion strains, locus YNL153C, strain GIM3, hits give low values 1 | S. cerevisiae deletion strains, locus YNL183C, strain NPR1, hits give low values 0.915 | S. cerevisiae deletion strains, locus YNL233W, strain BNI4, hits give low values 0.97 | S. cerevisiae deletion strains, locus YNL250W, strain rad50, hits give low values 1.03 | S. cerevisiae deletion strains, locus YNL271C, strain bni1, hits give low values 1 | S. cerevisiae deletion strains, locus YNL298W, strain CLA4, hits give low values 1.03 | S. cerevisiae deletion strains, locus YNL307C, strain MCK1, hits give low values 1 | S. cerevisiae deletion strains, locus YNR052C, strain pop2, hits give low values 0.989 | S. cerevisiae deletion strains, locus YOL006C, strain TOP1, hits give low values 0.848 | S. cerevisiae deletion strains, locus YOL012C, strain htz1 1.5 | S. cerevisiae deletion strains, locus YOL147C, strain pex11, hits give low values 1.01 | S. cerevisiae deletion strains, locus YOR061W, strain CKA2, hits give low values 0.983 | S. cerevisiae deletion strains, locus YOR069W, strain VPS5, hits give low values 0.984 | S. cerevisiae deletion strains, locus YOR136W, strain idh2, hits give low values 1.01 | S. cerevisiae deletion strains, locus YOR144C, strain elg1, hits give low values 1.01 | S. cerevisiae deletion strains, locus YOR184W, strain ser1, hits give low values 0.955 | S. cerevisiae deletion strains, locus YOR231W, strain MKK1, hits give low values 0.951 | S. cerevisiae deletion strains, locus YOR316C, strain cot1, hits give low values 1.01 | S. cerevisiae deletion strains, locus YPL055C, strain LGE1, hits give low values 1.01 | S. cerevisiae deletion strains, locus YPL241C, strain CIN2, hits give low values 0.978 | S. cerevisiae deletion strains, locus YPL256C, strain CLN2, hits give low values 0.972 | S. cerevisiae deletion strains, locus YPR119W, strain clb2, hits give low values 1.01 | S. cerevisiae deletion strains, locus YPR141C, strain kar3, hits give low values 1.01 | S. cerevisiae deletion strains, locus YPR163C, strain tif3, hits give low values 1.03 | S. cerevisiae deletion strains, locus YPR167C, strain met16, hits give low values 1 | S. cerevisiae deletion strains, strain wtn01, hits give low values 1.01 | S. cerevisiae strains, strain wild type, hits give low values 0.987
